# ± gives the standard deviation.
# Tested on: MILI (PIWIL2) piRISC loaded with L1MC piRNA (26 nt)
# Test: pre-steady-state target cleavage rate (min^-1); guide: L1MC piRNA 5'p-UAACUAAAUACUAUGCAAGCUGUAGG; MIWI and MILI are mouse PIWI proteins and EfPiwi is from a freshwater sponge; tags in brackets are library labels; higher = faster piRNA-guided slicing of the target
# Settings: auxiliary factor: 500 nM mouse GTSF1
# Outline: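 Cleave-'n-Seq reactions paired 0.1 nM transcribed, DNA-blocked target RNA library with 1 nM active affinity-purified piRISC holding one synthetic guide, plus or minus 500 nM GTSF1 partner protein, in HEPES–potassium acetate buffer at 33 °C for 0–8 or 0–960 min. After sequencing of uncleaved targets and normalisation to depth and weakly complementary targets, the pre-steady-state cleavage rate was taken from a burst-and-steady-state fit. Three trials were pooled, and k3 was capped at 0.0001 min^-1.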
row,Sequence,pre-steady-state target cleavage rate
1,UCCUGGAUGUCGAAGCAUAUUAUUUAGUUA,0.00703 ± 0.0037
2,UCCUGGAUGUCGAAGCAUAGUAUUUACUUA,0.00488 ± 0.0029
3,UCCUGGUACAGCUUGCAUAGAUUUUAGAAA,0.00722 ± 0.0042
4,UCCUGCUUGUGCUUGCAUAGUAUUUUCAAA,0.00521 ± 0.0042
5,UCCUGGAUGUCCUUGCAUAGUAUUUUCUAA,0.0134 ± 0.0068
6,UCCUGGAUGUCCAUGCAUAGUAUUAAGUUA,0.0665 ± 0.018
7,UCCUGGAUCAGCUUGGAUAGUAUUUAGAUA,0.0949 ± 0.016
8,UCCUGGUACAGCUUGCAUUGUAUUUACUUA,0.05 ± 0.015
9,UCCUGGUACAGCAUGCAUAGAAUUUAGUUA,0.197 ± 0.07
10,UCCUGGAUGUGCUUGCAUAGUAUAUAGAUA,0.00547 ± 0.0037
11,UCCUGGAUGUCGAACGUAUGUAUUUUGUAA,< 0.0001
12,UCCUGGAUCAGCUUGCUUAGUAUUUACAAA,0.0696 ± 0.019
13,UCCUGGAUCAGCUUGCAUAGAAUUUACUUA,0.021 ± 0.0075
14,UCCUGGAUGAGCUUGGAUAGAAUUUAGUUA,0.0131 ± 0.0067
15,UCCUGGAACAGCUUGCUUAGUAUUUUCAAA,0.0287 ± 0.011
16,UCCUGGAUCAGCUUGCAAAGUAUUUAGAAA,0.0827 ± 0.015
17,UCCUCCUACAGCUUGCAUAGAAAUUAGUUA,0.0406 ± 0.0085

row,Sequence,pre-steady-state target cleavage rate
1,UCCUGCUACAGCUAGCAUAGUAUUUACAAA,0.0708 ± 0.018
2,UCCUGGAUGUCGAAGCAUAGUAUUUACGUUA,0.0359 ± 0.0066
3,UCCUGGAACAGCUUGCAUAGUAUAAAGUAA,0.249 ± 0.063
4,UCCUGGAUCAGCUUGGUAAGUAUUUAGUAA,0.0371 ± 0.011
5,UCCUGGAUCAGCUUGCAAUGUAUUUUCAAA,0.00576 ± 0.0035
6,UCCUGGAUGUCGUUGCUUAGUAUUUAGAUA,0.0162 ± 0.0057
7,UCCUGGAUGAGCAACCAUAGUAUUUAGUUA,0.0437 ± 0.011
8,UCCUGGAUGAGCUUGCAUAGUAUUAUGAAA,0.00473 ± 0.0045
9,UCCUGGAACUCCUUGCAUAGUAUUUUCAAA,0.0315 ± 0.0074
10,UCCUGGAUGAGCUUGCAUAGUAUAAAGUAA,0.0682 ± 0.02
11,UCCUGGAUGUCGAAGCAUAGUAUUUAGUGUA,0.035 ± 0.012
12,UCCUGGAUGAGCAAGCAUAGUAUUUAGAAA,0.0674 ± 0.015
13,UCCUGGAUCAGCAAGCAUAGUAUUUAGAAA,0.101 ± 0.013
14,UCCUGCUACAGCUUGCAUAGUAAAAACAAA,0.0234 ± 0.01
15,UCCUGGAUGUGCUUGCAUAGUAAUUAGUAA,0.0721 ± 0.018
16,UCCUGGAUGUCGAUGCAUAGUUUUUAGUAA,0.0058 ± 0.0029
17,UCCUGGAUGUGCUUGCAUAGUAUUUAUUUA,0.0305 ± 0.011

# Reference: the supplement of paper PMC10338343
